Screens as filed in PubChem.
Rows were chosen to be rich in hits. Some 0.64% of all compounds tested hit in one or more screens of this group.
AI-2 QS mod = Vibrio harveyi AI-2 quorum sensing modulation. Vibrio harveyi JMH597 AI-2 luminescence/OD600 ratio, 9 h; stronger effect = lower value; strain lacks LuxN and CqsS sensors; 0 = neutral-control median. activity change, % at 7.5 µM. hit rate 0.4% among 300,000. AID 2094; in the data active = activity change below about -75%, passing the limit was not always enough;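 also: luminescence divided by OD600 gain over 9 h not by final OD600 alone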
PvdQ acylase = blocks Pseudomonas aeruginosa PvdQ acylase activity. inhibition, % at 10 µM. AID 488965. purified PvdQ acylase, fluorescence plate reader. hit rate 0.063% among 340,000; in the data active = inhibition above about 30%, passing the limit was not always enough;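 also: 0% = vehicle neutral wells and 100% = reference inhibitor wells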
Vif imaging = inhibitors of HIV Vif; inhibition, % at 7.49 µM; HEK293T cells, Vif self-association by quenched fluorescence, imaging, 24 h; hit rate 0.35% among 340,000; in the data active = inhibition above about 50%, passing the limit was not always enough
ERp5 inh = inhibitors of human ERp5 | ERp5 insulin aggregation, absorbance 650 nm, 90 min | inhibition, % at 9.99 µM | hit rate 0.05% among 350,000;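 active = mean replicate inhibition above about 25%, with every replicate also reaching it, limit read from the data, passing the limit was not always enough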
PDI turbidity = blocks human protein disulfide isomerase activity; P07237; PDI insulin aggregation turbidity, A650, 90 min; inhibition, % at 10 µM; hit rate 0.052% among 350,000;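 active = mean inhibition across replicates of 30% or more, whatever share of single replicates reach that level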
Target sequence (P07237 whole entry, looked up): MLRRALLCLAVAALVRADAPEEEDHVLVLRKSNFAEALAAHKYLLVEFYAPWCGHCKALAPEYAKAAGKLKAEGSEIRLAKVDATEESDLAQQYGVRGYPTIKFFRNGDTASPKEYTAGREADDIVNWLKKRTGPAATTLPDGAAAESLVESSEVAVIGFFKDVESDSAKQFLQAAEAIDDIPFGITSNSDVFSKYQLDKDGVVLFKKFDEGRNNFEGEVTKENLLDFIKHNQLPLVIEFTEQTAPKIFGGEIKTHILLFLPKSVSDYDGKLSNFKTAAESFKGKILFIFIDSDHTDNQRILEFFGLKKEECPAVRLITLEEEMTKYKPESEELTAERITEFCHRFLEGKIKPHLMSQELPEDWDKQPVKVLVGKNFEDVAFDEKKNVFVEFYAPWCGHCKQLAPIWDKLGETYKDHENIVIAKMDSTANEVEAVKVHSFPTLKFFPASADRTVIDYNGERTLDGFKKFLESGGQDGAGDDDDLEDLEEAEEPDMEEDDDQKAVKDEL
* hit, by the source's call; i = inactive; x = not tested or not shown.

SMILES	AI-2 QS mod	PvdQ acylase	Vif imaging	ERp5 inh	PDI turbidity
C/C=C/c1ccc2c(c1)O[C@@H](CN(C)S(C)(=O)=O)[C@H](C)CN([C@@H](C)CO)S2(=O)=O	x	x	x	68.1*	x
COc1cc(/C=C2/C(=N)N3C=CSC3=NC2=O)ccc1OCCOc1ccc(NC(C)=O)cc1	14.7	2.6	60.6*	1.0	15.0
CCCNC(=O)C[C@@H]1CC[C@H]2[C@@H](COC[C@@H](O)CN2C(=O)Nc2c(C)noc2C)O1	x	x	x	-2.8	x
Nc1ccc(-c2cnc(-c3ccc(N)cc3)nc2)cc1	9.4	-8.1	76.8*	x	4.2
C=C1CC(COc2cc(=O)oc3ccccc23)(c2ccccc2)OC1=O (stereo not given)	x	0.6	56.2*	4.8	6.0
O=C1NC(=O)C(c2cn(-c3ccccc3)nc2-c2ccc(F)cc2)N1 (stereo not given)	-86.2*	-3.1	-9.5	x	-1.6
COc1cc(/C=C2\SC(=O)N(CCNC(=O)c3sc4cc(F)ccc4c3Cl)C2=O)cc(OC)c1OC	13.6	10.5	62.6*	-3.3	-14.0
CCC(=O)N1CCN(c2ccc(NC(=O)c3ccc([N+](=O)[O-])o3)cc2Cl)CC1	26.8	4.7	65.6*	2.8	1.4
C[C@@H]1CN([C@H](C)CO)C(=O)c2cc(-c3cccc(C#N)c3)cnc2O[C@H]1CN(C)Cc1cccnc1	x	x	x	0.7	x
Cc1ccc2c(c1)N(CC(=O)N1CCCCCC1)C(=O)C(C)O2 (stereo not given)	15.7	1.8	69.0*	1.2	-7.4
CCCS(=O)(=O)c1ccc(COC(=O)c2ccc(NC(C)=O)cc2)cc1	-37.7	-0.5	1.6	-4.6	0.5
N#CC(c1ccc(Cl)cc1)c1ccc2c(C(F)(F)F)cc(C(F)(F)F)nc2n1 (stereo not given)	62.2	-14.6	-13.4	x	-11.6
COc1ccc(CC(=O)Nc2cc(C)on2)cc1OC	-4.7	-2.8	7.6	x	-3.2
CC(C)Sc1nnc([C@H](Cc2c[nH]c3ccccc23)NC(=O)OC(C)(C)C)o1	-4.7	-12.9	-3.0	x	43.7*
C[C@@H]1CN([C@H](C)CO)C(=O)c2cc(NC(=O)CCCCCC(=O)Nc3ccccc3N)ccc2O[C@H]1CN(C)S(C)(=O)=O	x	x	x	-7.5	x
O=C(NC(=S)NNC(=O)c1cnccn1)c1ccc(F)cc1	-89.4*	-10.8	x	5.9	-2.9
COc1cc(O)c(C(CC(=O)N2CCCC2)c2ccc(N(C)C)cc2)c(OC)c1 (stereo not given)	26.8	-9.2	74.5*	x	-1.3
O=C(Cc1ccccc1)N1CC[C@@H]2[C@H]1c1cc(Br)ccc1N[C@@H]2CO	x	x	x	2.4	x
CN1[C@@H]2c3ccc(-c4ccccc4F)c(=O)n3C[C@H]1[C@H](CO)[C@H]2C(=O)NCc1ccccn1	x	x	x	1.9	x
O=C(C[C@@H]1C[C@H]2c3cc(NC(=O)NC4CCCC4)ccc3O[C@H]2[C@@H](CO)O1)NCc1ccc(Oc2ccccc2)cc1	x	x	x	3.7	x
COC(=O)CC/C(O)=C1\C(=O)CC(C)(C)CC1=NCc1nc2ccccc2[nH]1	6.0	-14.0	77.2*	2.2	-4.5
O=C1C=CC(=O)N1c1cccc(-c2ccccc2)c1	-212.3*	-8.4	5.7	-3.6	0.5
Cc1n[nH]c(=O)nc1Nc1ccc(O)cc1	25.6	5.1	65.9*	-0.8	-5.4
COc1ccc(C2NC(=S)NC3=C2CCCC3=C2SCCS2)cc1 (stereo not given)	14.0	10.2	56.5*	1.1	5.7
O=C(C[C@@H]1CC[C@@H]2[C@H](COC[C@H](O)CN2CCc2ccccc2)O1)N1CCC(Cc2ccccc2)CC1	x	x	x	1.5	x
SMILES	AI-2 QS mod	PvdQ acylase	Vif imaging	ERp5 inh	PDI turbidity
Cn1c(=O)n2n(c1=O)[C@H](C1CC1)C=C1CN3[C@@H]([C@H](Cc4ccccc4)OC(=O)[C@@H]3Cc3ccccc3)[C@@H]12	x	x	x	1.6	x
O=C(OCc1nc2ccccc2s1)c1ccco1	7.8	45.5*	-4.8	-1.1	0.3
N#Cc1ccc(NC(=O)CN2C(=O)NC(Cc3ccccc3)C2=O)cc1 (stereo not given)	-15.3	-1.9	2.2	x	7.9
Cc1ccccc1N1C(=O)c2cccc3c(N(C)CCO)ccc(c23)C1=O	13.7	-1.7	i	x	-3.9
COc1ccc(C)cc1NC(=O)COC(=O)c1ccc([N+](=O)[O-])o1	4.6	-4.9	-1.2	1.4	0.0
CCOC(=O)c1cc(-c2ccccc2)sc1NC(=O)COC(=O)c1ccc(Cl)c(S(N)(=O)=O)c1	13.1	-8.9	4.2	x	0.9
O=C(NNc1nc2ccc(F)cc2s1)c1cccc(F)c1	-119.3*	-2.3	-0.3	-4.2	-1.4
Oc1c(Br)cc(Br)c2cccnc12	x	-10.4	5.5	-8.2	-14.4
